Source: PubChem BioAssay (Tox21)
Values joined by “and” are separate entries in the source; they are usually repeats but may differ in a detail not shown here. Equal values may be shown once. Records with an inconclusive call do not appear. Active and inactive are the calls of the source. Calls come from the whole dose curve; as a rule, active = well fitted cell-killing curve with a large enough effect in the repeat runs; inconclusive = weak or mixed curves, or effect the other way; inactive = flat fitted curve, though single readings scatter.

Test: Human pregnane X receptor (PXR) small molecule agonists, qHTS cell viability counter screen (AID 1346977); note: nearly all actives have a fitted effect of over 50% in size
Conditions: PXR-Luc HepG2 viability, CellTiter-Fluor, 24 h; series mostly up to 92.4 µM; activity change, negative = cytotoxicity: at the top concentration
Description: U.S. Tox21 Program National Center for Advancing Translational Sciences [NCATS] NIH Chemical Genomics Center [NCGC] U.S. Environmental Protection Agency [EPA] National Institutes of Environmental Health Sciences [NIEHS] National Toxicology Program [NTP] U.S. Food and Drug Administration [FDA] Tox21 Assay Overview: The human pregnane X receptor (hPXR) regulates the expression of several drug metabolizing enzymes and induction of these proteins is a major mechanism for developing drug resistance in cancer. One such key enzyme catalyzing the drug metabolism is cytochrome P450 3A4 (CYP3A4). Changes in CYP3A4 expression affect drug metabolism, thereby reducing the therapeutic efficacy and altering toxicological response to a drug and which finally causes adverse drug interaction. To screen Tox21 libraries for compounds that activate hPXR-mediated CYP3A4 gene expression, PXR-Luc HepG2 cells were used. Also cytotoxicity of the compounds was tested in parallel by measuring the cell viability using CellTiter-Fluor assay system in the same wells.
Tox21 Assay Protocol Summary: PXR-Luc HepG2 cells were dispensed at 2,000 per well in 5uL of assay medium containing 5% charcoal-stripped FBS into white solid bottom 1536-well plates (Corning Life Sciences, Corning, NY) using a Multidrop Combi (Thermo Scientific, Waltham, MA) dispenser. The assay plates were incubated at 37 C and 5% CO2 for 5hr, and then 23nL of compounds dissolved in DMSO and positive control were transferred using a Pintool station (Wako, San Diego, CA). The assay plates were incubated at 37C and 5% CO2 for 24hr. For cytotoxicity read, after 23hr incubation at 37C, 1uL CellTiter-Fluor reagent (Promega Corporation, Madison, WI) was added to each well of the assay plates using Flying Reagent Dispenser (FRD, Aurora Discovery, San Diego, CA). After 1hr incubation at 37C and 5% CO2, the fluorescence signal was quantified using a ViewLux plate reader (PerkinElmer, Shelton, CT).
% is set by controls: 0 for no effect and ±100 for the full control effect; potency is the fitted concentration of half-maximal effect.

SMILES | Potency | activity change, negative = cytotoxicity
O=C1NCN(c2ccccc2)C12CCN(CCCC(c1ccc(F)cc1)c1ccc(F)cc1)CC2 | 29.8 µM (active) | –
c1cc[nH]c1 | – | 1.5% (inactive)
CCN(CC)CCNc1ccc(CO)c2sc3ccccc3c(=O)c12 | 7.5 µM (active) | –
Cc1cccc(C)n1 | – | 4.69% (inactive)
CCOC(=O)COc1ccc(C)cc1 | – | -0.867% (inactive)
CCCCNc1c(C(=O)OCC)c(C)nc2c1cnn2CC | – | -3.03% [at 42.5 µM] (inactive)
COc1ccc(C#N)cc1 | – | 2.51% (inactive)
O=C1OC(=O)c2ccc3c4c(ccc1c24)C(=O)OC3=O | – | -0.255% (inactive)
CO[C@H]1C=CO[C@@]2(C)Oc3c(C)c(O)c4c(O)c(cc(O)c4c3C2=O)NC(=O)/C(C)=C\C=C/[C@H](C)[C@H](O)[C@@H](C)[C@@H](O)[C@@H](C)[C@H](OC(C)=O)[C@@H]1C | 48.9 µM (active) | –
COc1cc(C(=O)NS(=O)(=O)c2ccccc2C)ccc1Cc1cn(C)c2ccc(NC(=O)OC3CCCC3)cc12 | – | -1.27% [at 42.5 µM] (inactive)
CCC1CCCCC1 | – | 0.281% (inactive)
SCCCCCCCCS | – | -1.12% (inactive)
CCCCCCCC(OC)OC | – | 2.2% [at 42.5 µM] (inactive)
C/C=C/C=N/NC(=O)c1ccncc1 | – | -19.3% [at 42.5 µM] (inactive)
O=C1OC(=O)c2cccc3cccc1c23 | – | -17.7% (inactive)
CCCCCCCC/C=C/CCCOC(C)=O | – | -5.53% (inactive)
C[Si](C)(C)Cl | – | 3.03% (inactive)
O[C@@H](c1cc(C(F)(F)F)nc2c(C(F)(F)F)cccc12)[C@H]1CCCCN1 | 26.6 µM (active) | –
C[C@]12CC[C@H]3C(=CCc4cc(O)ccc43)[C@@H]1CCC2=O | – | -2.86% (inactive)
CN(C)CCCN1c2ccccc2CCc2ccccc21 | 30.6 µM (active) and 23.7 µM (active) | –

SMILES | Potency | activity change, negative = cytotoxicity
CC(C)(C)c1n[nH]c(=O)n(N)c1=O | – | -0.686% (inactive)
CCc1cccc(CC)c1N(COC)C(=O)CS(=O)(=O)O | – | -0.07% (inactive)
CC(C)=CC1CC(C)CCO1 (stereo not given) | – | 0.0881% (inactive)
CC(C)CCOCCC(C)C | – | 2.2% (inactive)
CCCCOC(=O)C(C)CC (stereo not given) | – | -0.328% (inactive)
Clc1cc(Cl)c(-c2c(Cl)c(Cl)cc(Cl)c2Cl)cc1Cl | – | 2.32% [at 42.5 µM] (inactive)
O=S(O)O | – | 6.89% [at 19 µM] (inactive)
CCCCCCCC(=O)OCC | – | -1.57% (inactive)
Cc1cn[nH]c1 | – | -0.978% [at 42.5 µM] (inactive)
N[C@@H](CSSC[C@H](N)C(=O)O)C(=O)O | – | -23% [at 0.349 µM] (inactive)
Cc1c(C(=O)O)cccc1[N+](=O)[O-] | – | -5.87% (inactive)
CCCCCCCC/C=C\CCCCCCCC(=O)OCCOC(=O)CCCCCCC/C=C\CCCCCCCC | – | -16.1% (inactive)
Clc1ccccc1CN1CCc2sccc2C1 | – | -4.93% [at 42.5 µM] (inactive)
CC(C)=CCCC(C)CCOC(=O)C(C)C (stereo not given) | – | -0.195% (inactive)
C=CC(=C)CCC=C(C)C | – | -6.46% (inactive)
CC(C)(c1cc(Br)c(O)c(Br)c1)c1cc(Br)c(O)c(Br)c1 | – | -6.9% (inactive)
CCCCCCCCC(C)=O | – | 3.59% (inactive)
CC1=C(/C=C/C(C)=C/C=C/C(C)=C\C=O)C(C)(C)CCC1 | – | -22.7% (inactive)
CC(=O)Oc1ccc(C2(c3ccc(OC(C)=O)cc3)C(=O)Nc3ccccc32)cc1 | – | 4.17% [at 42.5 µM] (inactive)
COc1ccccc1OCCNCC(O)COc1cccc2[nH]c3ccccc3c12 (stereo not given) | 23.7 µM (active) | –
